# In PubChem BioAssay (NCATS):
# Results filed as inconclusive are left out. A call without a number means that no potency is given here. Calls of active or inactive are those of the source. Unless noted, the call rests on the fitted dose curve; in most records, active means well fitted curve in the direction sought with a large enough effect; inconclusive means small, poorly fitted or top-dose-only effect, or another doubt; inactive means no such curve, though single readings can be large; an effect the other way counts as inactive or inconclusive.
# Experiments:
# [1] = molecular target: Rap guanine nucleotide exchange factor 3 (Homo sapiens) (UniProt O95398); experiment: Confirmatory qHTS for antagonist of cAMP-regulated guanine nucleotide exchange factor 3 (EPAC1) (AID 1645880); further: nearly all actives have a fitted effect of over 55% in size
# In short: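 Nucleotide exchange uses 100 nM EPAC1, 250 nM RAP1B-BODIPY-GDP and 50 uM GDP, with compounds in a concentration-titration series. After 5 min at room temperature, fluorescence (480 nm ex/540 nm em) is read every 5 min for 30 min. Data are normalized to control ATA and DMSO.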
# [2] = molecular target: Rap guanine nucleotide exchange factor 4 (Homo sapiens) (UniProt Q8WZA2); experiment: Confirmatory qHTS for antagonist of cAMP-regulated guanine nucleotide exchange factor 4 (EPAC2) (AID 1645885); further: nearly all actives have a fitted effect of over 25% in size; further: potency means the concentration at half of the fitted maximal effect
# [3] = qHTS for differential inhibitors of proliferation of Plasmodium falciparum line 7G8 (AID 1815);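 further: parasite growth measured after three days of incubation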; further: potency means the concentration at half of the fitted maximal effect
# [4] = molecular target: RecQ-like DNA helicase BLM (Homo sapiens) (UniProt P54132); experiment: qHTS Validation Assay for Inhibitors of Bloom's syndrome helicase (BLM) (AID 2364)
# In short: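 Forked 20-bp duplex substrate (200 nM, TAMRA/BHQ-2) plus 2 mM ATP added after 15 min compound preincubation with 50 nM enzyme, pH 8.0, poly(dI-dC) 2.5 ug/ml. Strand separation followed by fluorescence (525/598 nm) over 2 h, normalized to enzyme-free and DMSO controls.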
# [5] = Validation screen for small molecules that induce DNA re-replication in SW480 colon adenocarcinoma cells (AID 504364)
# In short: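 250 cells/well; compound pinned in; 48 hr, 37 C, 5% CO2; Hoechst added, 40 min; nuclear fluorescence imaged, 405 ex / 500-530 em; re-replication scored as increase in high-intensity nuclei.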
# [6] = NCATS anti-infectives library activity on HEK293 viability as a counter-qHTS vs the C. elegans viability qHTS (AID 1745854);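 further: HEK293 cells exposed to compounds for 24 hr before the viability read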
# In short: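 Compounds were acoustically plated (several concentrations, 1:5, final up to 41.7 uM), then 1500 HEK293 cells added per well and incubated 24 hr at 37C, 5% CO2. CellTiter-Glo was added and luminescence read after 10 min.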
# [7] = qHTS Assay for Modulators of Human Peripheral Myelin Protein 22 (PMP22) Expression/Activity (AID 1967; active means well fitted curve in the direction sought with a large enough effect in the signal ratio; the % refers to the signal ratio)
# In short: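 Readout is the corrected green/red luminescence ratio after 24 h compound exposure, normalised to untreated cells (0%). Engineered MSC80 mouse Schwann cells express green luciferase from the mouse Pmp22 promoter and red luciferase from EF-alpha as internal control.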
# [8] = molecular target: Ferritin light chain (Equus caballus) (UniProt P02791); experiment: qHTS Validation Assay for Identification of Novel General Anesthetics (AID 2323); further: series mostly up to about 77 µM
# In short: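 Competitive displacement of the profluorescent anesthetic 1-AMA (50% saturated, PBS) from 10 uM apoferritin, 10 min, room temperature. Activity is normalized 380/535 nm fluorescence; concentration-response fitted with a four-parameter Hill equation.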
# [9] = Quantitative high throughput screen for delayed death inhibitors of the malarial parasite plastid, 48 hour incubation (AID 488752); further: nearly all actives have a fitted effect of over 65% in size; further: potency means the concentration at half of the fitted maximal effect
# In short: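 Readout is firefly luciferase luminescence from a reporter integrated into the parasite genome, with lower signal taken as inhibited growth. Infected red cells (0.1% parasitemia, 2% hematocrit final) are cultured with compound for one 48 h cycle at 37 C.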
# [10] = molecular target: Guanine nucleotide-binding protein G(i) subunit alpha-1 (Homo sapiens) (UniProt P63096); experiment: qHTS Assay for Inhibitors of RGS12 GoLoco Motif Activity (Green Fluorophore) (AID 879);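 further: negative values mean loss of peptide binding seen as reduced polarization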
# In short: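 Fluorescence polarization assay: 50 nM Gαi1 with 10 nM FITC-labeled RGS12 GoLoco peptide in 10 mM Tris pH 7.5, 150 mM NaCl, 0.1 mM GDP, 0.05% NP40, 10 min at room temperature with compound.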
# [11] = molecular target: Muscarinic acetylcholine receptor M1 (Rattus norvegicus) (UniProt P08482); experiment: qHTS Assay for Antagonists of Acetylcholine Muscarinic M1 Receptor: Measurement of IP-One Response (AID 944); further: nearly all actives have a fitted effect of over 75% in size
# In short: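 M1-CHO (rat), 2000 cells/well, overnight recovery; cpd 10 min; carbachol EC80 (200 nM), 30 min, HEPES buffer + 50 mM LiCl pH 7.4; IP-One HTRF, Ex 337, Em 620/665 nm.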
# [12] = molecular target: Pyruvate kinase PKM (Homo sapiens) (UniProt P14618); experiment: qHTS Assay for Activators of Human Muscle Pyruvate Kinase (AID 954; active means well fitted curve in the direction sought with a large enough effect, not every such curve was filed as active)
# In short: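 Enzyme was run at intermediate activity so both inhibitors and activators could be detected. ATP formed from ADP and PEP by 0.1 nM human PKM2 during a 1 h room-temperature incubation was quantified by coupled luciferase luminescence.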
# [13] = molecular target: Alpha-galactosidase A (Homo sapiens) (UniProt P06280); experiment: Counterscreen for Glucocerebrosidase Inhibitors: qHTS Assay for Human alpha-Galactosidase at pH 4.5 (AID 992)
# In short: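 Read-out is 4-methylumbelliferone fluorescence (365 nm excitation, 440 nm emission) after a pH 10 NaOH/glycine stop. Reactions held 2 nM enzyme and 80 uM substrate at pH 4.5 for 20 min at room temperature.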
# [14] = molecular target: alpha-glucosidase (Oryza sativa, rice) (UniProt Q653V4); experiment: Counterscreen for Glucocerebrosidase Inhibitors: qHTS Assay for Rice alpha-Glucosidase at pH 5.0 (AID 997)
# In short: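 Rice alpha-glucosidase (4 nM final) with 400 uM 4-methylumbelliferyl-alpha-D-glucopyranoside in citrate buffer pH 5.0, 20 min at room temperature, stopped at pH 10; fluorescence 365/440 nm, compounds 0.7 nM–77 uM, AC50 from Hill fits.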
# [15] = molecular target: ATP-dependent 6-phosphofructokinase (Trypanosoma brucei brucei) (UniProt O15648); experiment: qHTS Assay to Find Inhibitors of T. brucei phosphofructokinase: hit validation (AID 492961);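 further: luminescence reports ADP formed as PFK phosphorylates fructose-6-phosphate with ATP; series mostly up to about 51 µM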
# In short: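 In this biochemical qHTS validation, titrated compounds were tested against 1.25 nM PFK with 0.1 mM ATP and 0.5 mM F6P. Percent activity came from controls lacking or containing enzyme.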
# [16] = NCATS anti-infectives library activity on the primary C. elegans qHTS viability assay (AID 1745855; calls by dose curve; further: potency means the concentration at half of the fitted maximal effect); details: C. elegans worm area imaging, day 7
# In short: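 Viability read-out is GFP fluorescence of PE254-GFP-FLuc C. elegans, measured by laser cytometry (488 nm) at day 0, 3 and 7. Ten L1 worms per well were incubated 7 days at 21 °C with compounds and bacterial capsules in S medium.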
# [17] = qHTS profiling for inhibitors of Plasmodium falciparum proliferation (AID 504749); further: potency means the concentration at half of the fitted maximal effect; nearly all actives have a fitted effect of over 60% in size; details: P. falciparum in erythrocytes, SYBR Green DNA, 72 h
# In short: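 Infected RBCs, 0.3% parasitemia/2.5% Hct final; cpd 72 h, 37 C, 5% CO2; lysis buffer with saponin/triton/SYBR Green I, o/n RT dark; FI 485/535; norm. to artemisinin (0.29 uM) and DMSO.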
# [18] = molecular target: DNA dC->dU-editing enzyme APOBEC-3G (Homo sapiens) (UniProt Q9HC16); experiment: qHTS for inhibitors of Vif-A3G interactions: Validation (AID 588379)
# In short: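 HeLa cells stably expressing Vif and A3G-eYFP, 700 cells/well, incubated overnight at 37 deg C, then exposed to compound overnight at 37 deg C. Inhibition of Vif-mediated degradation read as increased yellow fluorescence (Ex 488/Em 500-530) by laser-scanning cytometry.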
# [19] = molecular target: Cytochrome P450 2C9 (Homo sapiens) (UniProt P11712); experiment: qHTS Assay for Inhibitors and Substrates of Cytochrome P450 2C9 (AID 883); further: nearly all actives have a fitted effect of over 60% in size; further: potency means the concentration at half of the fitted maximal effect
# In short: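 Inhibition of CYP2C9 is scored as loss of luminescence, with 57uM sulphaphenazole defining 100% inhibition. Substrate Luciferin-H is used at 100uM, equal to its KM; enzyme at 10nM in 25mM KPO4, 60 min at 37C with NADPH regeneration.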
# [20] = molecular target: Cytochrome P450 2D6 (Homo sapiens) (UniProt P10635); experiment: qHTS Assay for Inhibitors and Substrates of Cytochrome P450 2D6 (AID 891); further: nearly all actives have a fitted effect of over 60% in size; further: potency means the concentration at half of the fitted maximal effect;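 on activity change, negative = inhibition: luciferin methyl ether substrate demethylated by CYP2D6 with NADPH regeneration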
# In short: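 Human CYP2D6 (5 nM) with 30 uM Luciferin-ME EGE (at Km) in 100 mM KPO4, compound preincubated 10 min, then NADPH regeneration system for 60 min at room temperature. Luciferin read by luminescence; normalized to 1.43 uM quinidine.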
# Sequence of RecQ-like DNA helicase BLM (Homo sapiens) (P54132 whole entry, looked up): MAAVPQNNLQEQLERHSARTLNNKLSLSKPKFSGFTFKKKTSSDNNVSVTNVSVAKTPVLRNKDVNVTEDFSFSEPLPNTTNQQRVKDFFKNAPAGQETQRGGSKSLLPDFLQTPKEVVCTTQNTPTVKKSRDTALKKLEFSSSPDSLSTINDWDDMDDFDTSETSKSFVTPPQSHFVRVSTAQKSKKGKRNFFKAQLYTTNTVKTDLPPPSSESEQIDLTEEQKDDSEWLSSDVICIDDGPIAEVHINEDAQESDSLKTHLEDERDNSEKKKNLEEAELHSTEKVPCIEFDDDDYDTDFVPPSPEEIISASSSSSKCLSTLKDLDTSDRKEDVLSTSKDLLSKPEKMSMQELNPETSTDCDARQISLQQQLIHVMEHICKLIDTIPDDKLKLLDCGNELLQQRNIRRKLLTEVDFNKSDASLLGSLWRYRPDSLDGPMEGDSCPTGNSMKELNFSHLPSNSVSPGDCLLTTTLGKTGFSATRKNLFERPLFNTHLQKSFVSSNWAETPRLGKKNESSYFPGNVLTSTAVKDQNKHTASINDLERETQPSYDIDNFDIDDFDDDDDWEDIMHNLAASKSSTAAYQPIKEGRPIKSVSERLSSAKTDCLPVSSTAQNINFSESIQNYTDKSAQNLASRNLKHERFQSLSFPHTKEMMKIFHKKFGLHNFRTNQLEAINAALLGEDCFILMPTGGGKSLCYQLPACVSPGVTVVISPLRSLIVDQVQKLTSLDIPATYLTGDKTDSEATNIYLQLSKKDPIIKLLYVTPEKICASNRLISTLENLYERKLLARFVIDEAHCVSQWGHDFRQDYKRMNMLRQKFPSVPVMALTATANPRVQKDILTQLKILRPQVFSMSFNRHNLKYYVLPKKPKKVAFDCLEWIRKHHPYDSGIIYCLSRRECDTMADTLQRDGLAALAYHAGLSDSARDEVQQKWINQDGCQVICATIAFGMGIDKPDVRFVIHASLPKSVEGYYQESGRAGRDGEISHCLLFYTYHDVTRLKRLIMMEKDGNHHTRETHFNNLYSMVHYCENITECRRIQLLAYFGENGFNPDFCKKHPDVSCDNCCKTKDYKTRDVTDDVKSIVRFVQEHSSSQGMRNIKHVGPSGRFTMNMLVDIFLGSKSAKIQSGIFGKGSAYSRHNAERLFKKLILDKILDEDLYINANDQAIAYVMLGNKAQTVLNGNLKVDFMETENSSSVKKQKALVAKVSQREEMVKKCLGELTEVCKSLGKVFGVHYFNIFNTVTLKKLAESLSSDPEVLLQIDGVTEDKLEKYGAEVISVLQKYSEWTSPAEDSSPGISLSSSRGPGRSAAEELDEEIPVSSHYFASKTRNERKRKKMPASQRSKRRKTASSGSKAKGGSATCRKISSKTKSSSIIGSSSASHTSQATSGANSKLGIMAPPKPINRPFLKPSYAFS
# Sequence of Rap guanine nucleotide exchange factor 4 (Homo sapiens) (Q8WZA2 whole entry, looked up): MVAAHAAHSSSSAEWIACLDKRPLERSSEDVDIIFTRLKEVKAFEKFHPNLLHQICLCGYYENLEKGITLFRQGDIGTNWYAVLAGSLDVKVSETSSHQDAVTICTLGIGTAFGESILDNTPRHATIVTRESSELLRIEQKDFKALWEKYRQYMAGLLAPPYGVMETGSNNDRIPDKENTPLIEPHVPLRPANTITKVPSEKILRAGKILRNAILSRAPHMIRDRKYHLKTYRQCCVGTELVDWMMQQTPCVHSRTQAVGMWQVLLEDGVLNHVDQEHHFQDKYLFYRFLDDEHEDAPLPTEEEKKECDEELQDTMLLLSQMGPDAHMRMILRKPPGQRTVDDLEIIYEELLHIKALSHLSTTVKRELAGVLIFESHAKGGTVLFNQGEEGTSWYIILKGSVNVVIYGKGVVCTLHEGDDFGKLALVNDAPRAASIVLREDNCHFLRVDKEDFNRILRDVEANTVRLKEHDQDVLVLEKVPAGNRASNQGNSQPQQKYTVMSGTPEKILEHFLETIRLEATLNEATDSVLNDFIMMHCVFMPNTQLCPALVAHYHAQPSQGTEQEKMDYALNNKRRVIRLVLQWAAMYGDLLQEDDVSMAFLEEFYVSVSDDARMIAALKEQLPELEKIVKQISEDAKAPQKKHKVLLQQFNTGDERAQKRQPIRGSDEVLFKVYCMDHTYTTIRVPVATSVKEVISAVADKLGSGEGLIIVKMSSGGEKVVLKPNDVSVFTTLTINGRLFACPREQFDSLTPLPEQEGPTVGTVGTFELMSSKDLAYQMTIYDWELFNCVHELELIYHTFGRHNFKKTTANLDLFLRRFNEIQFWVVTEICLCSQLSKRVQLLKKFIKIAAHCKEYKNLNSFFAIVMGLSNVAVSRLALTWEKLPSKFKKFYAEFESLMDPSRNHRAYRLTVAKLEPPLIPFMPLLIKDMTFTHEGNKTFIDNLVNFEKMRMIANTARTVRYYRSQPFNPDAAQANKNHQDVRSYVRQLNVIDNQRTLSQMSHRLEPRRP
# Sequence of Cytochrome P450 2C9 (Homo sapiens) (P11712 whole entry, looked up): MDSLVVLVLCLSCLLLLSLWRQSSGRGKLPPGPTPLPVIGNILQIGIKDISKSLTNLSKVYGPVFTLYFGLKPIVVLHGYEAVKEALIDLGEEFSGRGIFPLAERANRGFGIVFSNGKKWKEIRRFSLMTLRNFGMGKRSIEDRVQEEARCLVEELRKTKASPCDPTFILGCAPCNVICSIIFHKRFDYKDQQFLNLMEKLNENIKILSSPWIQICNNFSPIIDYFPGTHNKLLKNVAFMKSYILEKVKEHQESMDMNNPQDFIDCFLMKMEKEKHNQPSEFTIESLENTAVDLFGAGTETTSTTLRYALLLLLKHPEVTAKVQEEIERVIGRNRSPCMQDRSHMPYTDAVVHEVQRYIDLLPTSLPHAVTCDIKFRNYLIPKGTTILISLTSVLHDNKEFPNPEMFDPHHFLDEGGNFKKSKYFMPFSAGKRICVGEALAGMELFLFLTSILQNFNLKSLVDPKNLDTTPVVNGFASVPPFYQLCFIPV
# Sequence of Cytochrome P450 2D6 (Homo sapiens) (P10635 whole entry, looked up): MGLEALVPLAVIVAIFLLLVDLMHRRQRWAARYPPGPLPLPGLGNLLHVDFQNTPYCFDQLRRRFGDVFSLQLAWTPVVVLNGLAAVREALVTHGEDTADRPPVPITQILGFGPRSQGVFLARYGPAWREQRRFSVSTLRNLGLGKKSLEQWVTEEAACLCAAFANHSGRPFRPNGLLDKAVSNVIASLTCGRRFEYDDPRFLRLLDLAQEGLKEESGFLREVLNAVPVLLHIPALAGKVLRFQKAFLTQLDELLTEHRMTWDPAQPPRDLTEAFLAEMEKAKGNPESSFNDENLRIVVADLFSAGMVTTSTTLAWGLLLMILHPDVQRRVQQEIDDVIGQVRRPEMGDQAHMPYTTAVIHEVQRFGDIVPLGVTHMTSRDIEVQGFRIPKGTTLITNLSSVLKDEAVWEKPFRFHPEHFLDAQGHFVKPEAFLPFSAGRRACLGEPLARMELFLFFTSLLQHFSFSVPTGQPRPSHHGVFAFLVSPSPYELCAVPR
# Sequence of Ferritin light chain (Equus caballus) (P02791 2-175 limits assumed): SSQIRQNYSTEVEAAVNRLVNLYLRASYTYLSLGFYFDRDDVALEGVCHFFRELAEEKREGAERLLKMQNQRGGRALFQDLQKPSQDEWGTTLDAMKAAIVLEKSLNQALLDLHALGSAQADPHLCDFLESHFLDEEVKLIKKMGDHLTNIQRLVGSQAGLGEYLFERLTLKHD
# Sequence of DNA dC->dU-editing enzyme APOBEC-3G (Homo sapiens) (Q9HC16 whole entry, looked up): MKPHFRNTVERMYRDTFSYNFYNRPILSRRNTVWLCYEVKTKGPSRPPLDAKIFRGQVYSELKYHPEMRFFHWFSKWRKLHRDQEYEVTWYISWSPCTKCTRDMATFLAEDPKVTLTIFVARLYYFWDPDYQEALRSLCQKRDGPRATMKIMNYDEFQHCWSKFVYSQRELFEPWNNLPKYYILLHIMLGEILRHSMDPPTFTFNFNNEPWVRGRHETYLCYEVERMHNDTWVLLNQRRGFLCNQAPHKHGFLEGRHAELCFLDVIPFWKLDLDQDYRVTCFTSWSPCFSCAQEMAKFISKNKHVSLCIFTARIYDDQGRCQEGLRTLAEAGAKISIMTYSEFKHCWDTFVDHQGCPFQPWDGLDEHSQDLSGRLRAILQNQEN
# Sequence of Rap guanine nucleotide exchange factor 3 (Homo sapiens) (O95398 whole entry, looked up): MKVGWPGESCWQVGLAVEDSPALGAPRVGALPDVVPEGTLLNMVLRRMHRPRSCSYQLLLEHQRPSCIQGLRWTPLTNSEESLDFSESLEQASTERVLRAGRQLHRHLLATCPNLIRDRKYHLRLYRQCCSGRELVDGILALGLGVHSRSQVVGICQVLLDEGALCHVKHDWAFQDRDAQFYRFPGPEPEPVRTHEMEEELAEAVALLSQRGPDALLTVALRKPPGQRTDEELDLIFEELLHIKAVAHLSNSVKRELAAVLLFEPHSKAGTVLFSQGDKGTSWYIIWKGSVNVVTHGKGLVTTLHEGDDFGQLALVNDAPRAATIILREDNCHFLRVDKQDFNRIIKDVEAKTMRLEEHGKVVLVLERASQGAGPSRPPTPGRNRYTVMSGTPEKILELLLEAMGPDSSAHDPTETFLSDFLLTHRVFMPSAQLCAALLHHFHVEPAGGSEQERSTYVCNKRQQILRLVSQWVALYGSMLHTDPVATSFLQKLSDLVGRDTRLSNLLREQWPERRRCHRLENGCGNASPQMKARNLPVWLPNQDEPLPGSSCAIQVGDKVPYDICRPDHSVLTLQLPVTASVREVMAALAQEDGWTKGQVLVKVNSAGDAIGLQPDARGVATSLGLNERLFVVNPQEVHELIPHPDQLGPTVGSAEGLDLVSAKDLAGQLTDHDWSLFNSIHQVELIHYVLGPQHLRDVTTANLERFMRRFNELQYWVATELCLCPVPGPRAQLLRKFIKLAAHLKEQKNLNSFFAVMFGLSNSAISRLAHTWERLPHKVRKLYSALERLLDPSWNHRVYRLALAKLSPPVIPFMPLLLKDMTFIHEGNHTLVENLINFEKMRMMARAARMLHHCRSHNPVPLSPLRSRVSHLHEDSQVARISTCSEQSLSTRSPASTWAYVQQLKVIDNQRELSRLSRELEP
compound,measurement,setting,value
COc1cccc(-c2nc(Nc3ccncc3)c3ccccc3n2)c1,Potency,[1],inactive
same,Potency,[2],inactive
CN1CCc2c(cc(O)c(O)c2Cl)C(c2cccc(Cl)c2)C1 (stereo not given),Potency,[3],5010 nM (active)
same,outcome,[4],inactive
same,outcome,[5],inactive
CC(C)=CCC/C(C)=C/CC/C(C)=C/CC/C(C)=C/CC/C(C)=C/CC/C(C)=C/CC/C(C)=C/CC/C(C)=C/CC/C(C)=C/CO,outcome,[6],inactive
CNC(=O)[C@H]1O[C@@H](n2cnc3c(N)ncnc32)[C@H](O)[C@H]1O,Potency,[3],inactive
same,outcome,[7],inactive
same,outcome,[8],inactive
same,Potency,[9],inactive
same,outcome,[5],inactive
COc1ccc(/C=C/C(=O)O)cc1OC,outcome,[6],inactive
NC(=NCc1ccc(Cl)c(Cl)c1)NC(=O)c1nc(Cl)c(N)nc1N,Potency,[10],inactive
same,Potency,[11],inactive
same,outcome,[12],inactive
same,outcome,[13],inactive
same,outcome,[14],inactive
same,Potency,[3],562 nM (active)
same,outcome,[8],inactive
same,outcome,[4],inactive
same,Potency,[9],370 nM (active)
C[n+]1cccc(C(=O)[O-])c1,outcome,[6],inactive
CC(=O)Oc1ccc2c(c1)CCC1C2CC[C@]2(C)C(OC(C)=O)CCC12 (stereo not given in full),Potency,[2],inactive
COc1ccc(-c2cc(=O)c3c(OC)c(OC)c(OC)c(OC)c3o2)cc1OC,outcome,[6],inactive
CCCC1O[C@@H]2C[C@H]3[C@@H]4CCC5=CC(=O)C=C[C@]5(C)C4[C@@H](O)C[C@]3(C)[C@]2(C(=O)CO)O1 (stereo not given in full),Potency,[3],2240 nM (active)
same,outcome,[8],inactive
same,Potency,[9],10400 nM (active)
same,outcome,[5],inactive
Nc1ncnc2c1nc(Br)n2C1O[C@H]2COP(=O)(O)O[C@@H]2C1O (stereo not given in full),outcome,[8],inactive
same,outcome,[4],inactive
same,Potency,[9],inactive
same,outcome,[5],inactive
CN(C)CCCO[C@H]1C([C@H](O)CO)O[C@@H]2OC(C)(C)O[C@@H]21 (stereo not given in full),Potency,[3],inactive
same,outcome,[7],inactive
same,outcome,[8],inactive
same,outcome,[4],inactive
same,Potency,[9],inactive
same,outcome,[5],inactive
COc1ccc2c(c1OC)C(=O)OC2C1c2c(cc3c(c2OC)OCO3)CCN1C (stereo not given),outcome,[8],inactive
Cc1cc(/C=C\c2ccc3cc(N(C)C)ccc3[n+]2C)c(C)n1-c1ccccc1,outcome,[15],inactive
same,Potency,[16],29000 nM (active)
same,Potency,[17]; parasite line A,1580 nM (active)
same,Potency,[17]; parasite line B,1580 nM (active)
COc1cc(C)c(C(=O)Oc2cc(C)c(C(=O)O)c(O)c2C)c(OC)c1C,Potency,[2],49400 nM (active)
O=C1C=CC2=C3c4cc(O)c(O)cc4CC3(O)COC2=C1O (stereo not given),outcome,[18],inactive
Nc1ncnc2c1ncn2[C@@H]1O[C@H](COP(=O)(O)OP(=O)(O)OP(=O)(O)OP(=O)(O)OC[C@@H]2O[C@H](n3cnc4c(N)ncnc43)[C@@H](O)[C@@H]2O)[C@H](O)[C@H]1O,outcome,[7],inactive
same,outcome,[8],inactive
same,outcome,[4],inactive
same,Potency,[9],inactive
same,outcome,[5],inactive
COc1cc2c3cc1Oc1c(OC)c(OC)cc4c1[C@@H](Cc1ccc(O)c(c1)Oc1ccc(cc1)C[C@@H]3N(C)CC2)N(C)CC4,Potency,[19],inactive
same,Potency,[20],inactive
same,outcome,[18],inactive
same,outcome,[6],inactive
CCC(=O)OC1CCC2C3CCc4cc(O)ccc4C3CC[C@]12C (stereo not given in full),Potency,[2],49400 nM (active)
C[C@@H](Oc1ccc(Oc2cnc3ccc(Cl)cc3n2)cc1)C(=O)O,outcome,[4],inactive
same,Potency,[9],inactive
CC#C[C@]1(O)CC[C@H]2C3CCC4=CC(=O)CCC4=C3[C@@H](c3ccc(N(C)C)cc3)C[C@@]21C (stereo not given in full),Potency,[3],3980 nM (active)
COc1ccccc1-c1ccc2ncnc(NCc3ccccc3)c2c1,Potency,[19],501 nM (active)
COc1ccccc1-c1nccc(NCc2ccccc2)n1,Potency,[20],3980 nM (active)
Cc1ccccc1-c1nc(N2CCOCC2)c2ccccc2n1,"activity change, negative = inhibition",[19],14.3% [at 2.29 µM] (inactive)
COc1cccc(-c2ccc3ncnc(NCCc4c[nH]c5ccc(OC)cc45)c3c2)c1,Potency,[19],398 nM (active)
same,Potency,[20],2510 nM (active)
COc1cccc(Cn2c(=O)c(-c3cc(F)cc(F)c3)nc3cnc(N4CCNCC4)nc32)c1,Potency,[19],7940 nM (active)
CN(C)Cc1ccccc1-c1cc(NCc2cccs2)ncn1,Potency,[20],2000 nM (active)
CN1CCN(c2ncc3nc(-c4cccc(C#N)c4)c(=O)n(C[C@H]4CCCO4)c3n2)CC1,Potency,[20],inactive
CN1CCN(c2ncncc2-c2ccc(N(C)C)cc2)CC1,"activity change, negative = inhibition",[19],36.5% [at 2.29 µM] (inactive)
COc1ccccc1CNc1ncnc2ccc(-c3ccccc3OC)cc12,Potency,[19],794 nM (active)
COc1ccccc1-c1nc(N(C)C)c2ccccc2n1,Potency,[20],3160 nM (active)
COc1ccccc1CNc1ncnc2ccc(-c3ccoc3)cc12,Potency,[20],3160 nM (active)
